Assay outcomes deposited in PubChem BioAssay by several laboratories.
PP1 counter – counter-screen for PP5 inhibitors: inhibitors of human PP1-alpha; purified PP1alpha, OMFP fluorescence; inhibition, % at 6.7 µM; actives 0.9% (n = 320,000); AID 2235;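 active = inhibition above the mean inhibition of all tested compounds plus 3 SD, computed separately for each screening campaign, cut at about 15% in these data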
PP5 inh – PP5 (human) phosphatase inhibition | P53041 | purified PP5c, OMFP substrate fluorescence | inhibition, % at 6.7 µM | actives 0.18% (n = 320,000);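 active = inhibition above the campaign's mean inhibition across all tested compounds plus 3 SD, cut at about 9.5% in these data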
Target sequence (P53041 whole entry, looked up): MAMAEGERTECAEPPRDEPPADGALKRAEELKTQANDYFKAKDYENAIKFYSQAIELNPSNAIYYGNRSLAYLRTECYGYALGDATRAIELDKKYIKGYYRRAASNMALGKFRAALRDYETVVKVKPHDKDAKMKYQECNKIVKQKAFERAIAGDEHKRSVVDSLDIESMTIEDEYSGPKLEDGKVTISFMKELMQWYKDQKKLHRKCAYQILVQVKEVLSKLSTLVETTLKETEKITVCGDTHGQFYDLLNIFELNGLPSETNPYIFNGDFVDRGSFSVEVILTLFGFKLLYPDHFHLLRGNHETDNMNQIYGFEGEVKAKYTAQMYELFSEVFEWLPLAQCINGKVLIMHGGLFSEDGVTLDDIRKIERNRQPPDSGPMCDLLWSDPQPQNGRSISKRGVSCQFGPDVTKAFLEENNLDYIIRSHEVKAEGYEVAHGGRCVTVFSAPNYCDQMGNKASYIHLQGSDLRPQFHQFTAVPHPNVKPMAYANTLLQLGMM
CSC inhib – cancer stem cell inhibition. cancer stem cell-like cells viability, luminescence. inhibition, % at 7.5 µM. actives 1.1% (n = 300,000). AID 2717; in the data active = inhibition above about 75%; inconclusive = no clear call, values can overlap the other calls; tested in HMLE shEcad cells
Calb FLC – affects C. albicans growth with fluconazole; C. albicans CaCi-2 (fluconazole-resistant clinical isolate) + fluconazole, Alamar Blue growth, 48 h; growth inhibition, % (test concentration not listed); actives 0.57% (n = 300,000); AID 1979;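 active = growth inhibition above about 58% in most replicates, limit read from the data, passing the limit was not always enough; inconclusive = exactly half the replicates above a set limit; inactive = most replicates below a set limit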;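 also: all wells also contain fluconazole at 8 µg/ml as a sub-toxic cotreatment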
ALR inh – inhibitors of human sulfhydryl oxidase ALR; P55789; inhibition, % (no concentration beside the values); actives 3.8% (n = 290,000); purified ALR, DTT oxidation, H2O2 HRP-luminol luminescence;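 active = mean replicate inhibition above about 79%, with every replicate also reaching it, limit read from the data; inconclusive = only one of the two criteria met; inactive = mean below limit and not every replicate reaching it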
PP1 inh confirm – human PP1 phosphatase inhibition, confirmation; shares compounds with PP1 counter; purified PP1alpha, OMFP substrate fluorescence; inhibition, % at 6.7 µM; actives 52% (n = 1,900); AID 2358;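 active = mean PP1 inhibition above a set limit taken from the earlier primary screen, cut at about 15% in these data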
PP5 counter – counter-screen for PP1 inhibitors: human PP5 phosphatase inhibition | shares compounds with PP1 counter | actives 4% (n = 1,900) | purified PP5c, OMFP fluorescence | inhibition, % at 6.7 µM;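 active = mean PP5 inhibition over triplicate wells above about 9.5% taken from the earlier PP1 screen, limit read from the data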
Of the large screens only hits and unclear results are named; the others gave an inactive call (follow-up assays come after a bar, where shown). A selection: hits, their analogues and other compounds. The true share with any hit is near 5.4%.

CCOc1ccccc1NC(=O)C1CCCN(S(=O)(=O)c2ccc(OC)c(C)c2)C1 (stereo not drawn)	none
N#Cc1c(SCC(=O)Nc2nccs2)sc2c(O)cc(=O)[nH]c12	PP1 counter 26, ALR inh 99 | PP1 inh confirm inactive | PP5 counter inactive
Cc1ccc(C)c(-c2nnc(NC(=O)CCS(=O)(=O)c3ccccc3)o2)c1	none
CC(Oc1ccccc1)C(=O)N=Nc1c(O)[nH]c2ccc(Br)cc12 (stereo not drawn)	PP1 counter 18 | PP1 inh confirm inactive | PP5 counter inactive
CN(C)/C=C/C(=O)c1ccccc1	none (no result: ALR inh)
O=C(CCN1C(=O)/C(=C\C=C\c2ccccc2)SC1=S)Nc1ccc(C(=O)O)cc1	none
O=C(c1ccc(Cn2c(=S)[nH]c3ccc(N4CCOCC4)cc3c2=O)cc1)N1CCN(c2ccc(F)cc2)CC1	PP1 counter 18 (no result: ALR inh) | PP1 inh confirm 19 | PP5 counter inactive
O=C(C1=C[C@@H]2[C@H]3C(=O)N(c4ccccc4Cl)C(=O)[C@H]3[C@@H](C(=O)c3ccc(Cl)cc3)N2C=C1)c1ccccc1	PP1 counter 23 | PP1 inh confirm 18 | PP5 counter inactive
COCCn1c(=O)[nH]c(=O)c2c1nc(-c1ccc(-c3ccc(Cl)cc3[N+](=O)[O-])o1)n2Cc1ccccc1	PP1 counter 18 (no result: ALR inh) | PP1 inh confirm 38 | PP5 counter inactive
COc1ccc(/C=N/NC(=O)c2nn(-c3ccccc3)c(=O)c3c(N)scc23)cc1	none (no result: CSC inhib)
O=C(CN1C(=O)C2C3CCC(C3)C2C1=O)OCC(=O)c1ccc(Br)cc1 (stereo not drawn)	none
Clc1ccc2nc(-c3ccccn3)c(Nc3ccc4c(c3)OCO4)n2c1	PP1 counter 46 | PP1 inh confirm 40 | PP5 counter inactive
Cc1nc(-c2ccccn2)nc(SCC(=O)N2CCOCC2)c1Cl	none
O=C(Nc1nc(-c2ccccn2)cs1)c1ccc2c(c1)OCCO2	PP1 counter 39.4 | PP1 inh confirm 42.5 | PP5 counter inactive
O=C(N/N=C/c1ccc(O)cc1O)C(=O)N/N=C/c1ccc(O)cc1O	PP1 counter 53 | PP1 inh confirm 30 | PP5 counter inactive
CCOC(=O)c1c(C)[nH]c(C(=O)OCC(=O)NCc2ccc(C)cc2)c1C	PP1 counter 18.8 (no result: Calb FLC) | PP1 inh confirm inactive | PP5 counter inactive
COc1cccc(Nc2nc(-c3cccc(N4C(=O)c5ccccc5C4=O)c3)cs2)c1	none
COc1ccc(/C=C2\N=C(c3c(-c4ccccc4)noc3C)OC2=O)cc1OC	PP1 counter 19 | PP1 inh confirm inactive | PP5 counter inactive
O=C(COc1cccc([N+](=O)[O-])c1)N/N=C/c1ccco1	none
CC(C)(C)c1cc(Br)ccc1OCC(=O)Nc1ncn[nH]1	PP1 counter 23 | PP1 inh confirm 20 | PP5 counter inactive
COc1ccc(Cl)cc1NC(=O)CN(C)C(=O)CN1C(=O)NC(C)(C)C1=O	none (no result: Calb FLC)
COc1ccc(N2Cc3ccc(C(=O)N/N=C\c4ccc(O)cc4O)cc3C2)cc1	PP1 counter 19, CSC inhib 91, Calb FLC 93 (no result: ALR inh) | PP1 inh confirm inactive | PP5 counter inactive
CC(=O)N1CCN(C(=S)c2ccc(Cl)cc2)CC1	none
ClCc1nc2ccccc2n1Cc1ccccc1	none
COc1cc(C)c(S(=O)(=O)NCCCn2ccnc2)cc1C	none
CN(CC(O)CON=C1c2ccccc2-c2ccccc21)S(=O)(=O)c1ccc(Br)cc1 (stereo not drawn)	PP1 counter 40.5, CSC inhib 97.9 (no result: ALR inh) | PP1 inh confirm inactive | PP5 counter inactive
CCc1ccc(NC(=O)Nc2cccs2)cc1	none
Cc1ccc(C2C(/C=C3/SC(=S)NC3=O)=C(c3cccs3)Oc3ccccc32)cc1 (stereo not drawn)	PP1 counter 31, CSC inhib 108, ALR inh 99 | PP1 inh confirm 22 | PP5 counter inactive
O=S(=O)(Nc1cccc(-c2ccc(N3CCCCCC3)nn2)c1)c1cccc(F)c1	PP1 counter 18 | PP1 inh confirm inactive | PP5 counter inactive
C#CCOc1c(Cl)cc(/C=C2/C(=O)ON=C2C)cc1OCC	none
COc1ccc(-c2nc(CSCC(=O)N3CCN(C4CCCCC4)CC3)c(C)o2)cc1OC	none (no result: ALR inh)
O=c1c2cc(N3CCOCC3)ccc2[nH]c(=S)n1Cc1ccc(Cl)cc1	none
CCOc1cc(C(C(=O)NCC2CCCO2)N(C(=O)Cn2nnc3ccccc32)c2ccc(OC)c(OC)c2)ccc1O (stereo not drawn)	none (no result: CSC inhib, ALR inh)
O=Cc1cn(-c2ccccc2)nc1-c1cc2cc(O)ccc2oc1=O	PP1 counter 28 | PP1 inh confirm 18 | PP5 counter inactive
C#CCn1cc(/C=N/Nc2nc3ccccc3[nH]2)c2ccccc21	PP1 counter 21.7, CSC inhib 91.8 | PP1 inh confirm 23.8 | PP5 counter inactive
